Molecules are shown by their SMILES. About 64,000 (15%) of roughly 420,000 compounds were called active. About 27% were inconclusive and are not listed. Calls follow the shape of the dose curve; as a rule, active = well fitted inhibition curve with a large enough effect; inconclusive = small, poorly fitted or top-dose-only effect; inactive = flat fitted curve, though single readings scatter. Only a sample is shown. Where a call stands in place of a potency, no number is given.

Here are results for 114 compounds from PubChem BioAssay AID686978 (National Center for Advancing Translational Sciences (NCATS), 2013).
Potency is read from the fitted curve at half-maximal effect.

This experiment can be described thus: qHTS for Inhibitors of human tyrosyl-DNA phosphodiesterase 1 (TDP1): qHTS in cells in absence of CPT. Also: nearly all actives have a fitted effect of over 55% in size. As to conditions: DT40 Tdp1-/- hTDP1 cells, no CPT, ATP luminescence, 48 h; activity change, negative = growth inhibition: at 46.2 µM (top of the series). An outline of the steps: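 Luminescent ATP content (CellTiter-Glo) served as the growth readout. Knockout chicken DT40 cells expressing human TDP1 were exposed to compounds without camptothecin for a minimum 48 hr at 37 °C.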
(In qHTS, concentration-response curves come from the screen itself.)
`Cc1ccc(N2C(=O)c3ccccc3C2(O)c2ncc[nH]2)cc1` (centres undefined): the Potency result was “inactive”.
Consider `CN(C)C(CNC(=O)c1ccc(S(=O)(=O)NCc2ccco2)cc1)c1ccccc1` (centres undefined), for which the Potency entry was “inactive”.
`CCn1c(SCC(=O)NC2=NCCS2)nnc1C(C)NC(=O)c1ccccc1F` (centres undefined): the Potency entry is “inactive”.
In the case of `Cc1ccc(NC(=O)CSc2nc(CSc3ccc(C)cc3)cc(=O)[nH]2)cc1`, the Potency result was “inactive”.
Consider `O=S(=O)(c1ccc(Br)cc1)N1CCC(c2nc3ccccc3[nH]2)CC1`, for which the Potency is 20.6 µM (active).
As for `N#Cc1ccc(-c2ccc(Cl)cc2)nc1Oc1ccc(F)cc1`, the Potency result is “inactive”.
As to `COC(=O)[C@H](CC(C)C)NC(=O)N1CCCCC1C` (some centres undefined), the Potency entry is “inactive”.
Regarding `CCCCNC(=O)Nc1c(C)cc(SC#N)cc1C`, the Potency was 8.2 µM (active).
Regarding `CSCc1nnc(NC(=O)c2ccc(S(=O)(=O)N3CCCCC3C)cc2)o1` (centres undefined), the Potency was 20.6 µM (active).
The result for `CN(C)CCN(C(=O)CN1C(=O)c2ccccc2C1=O)c1nc2cc3c(cc2s1)OCCO3` reads “inactive”; that for `COCn1c(C(O)c2ccccc2)cc2ccccc21` (centres undefined), “inactive”.
With `COc1cc(-c2cc3n(C)c(C)c(CCC(=O)Nc4ccc(F)cc4)c(=O)n3n2)cc(OC)c1OC`, the Potency entry is “inactive”.
For the compound `CCCNC(=O)C1(C)CCN(C(=O)c2cc(F)ccc2C)C1` (centres undefined), the Potency entry is “inactive”.
In the case of `O=C(NNC1=NCCC1)c1cccc(S(=O)(=O)N2CCCCC2)c1`, the Potency result was “inactive”.
For `C=CCN1C(=O)C(Cc2ccc(OCC)cc2)SC1=Nc1ccc(C(=O)O)cc1` (centres undefined) the value was “inactive”; for `Cc1ccc(NS(=O)(=O)c2ccc(C(=O)NCCCN3CCOCC3)cc2)cc1`, “inactive”; for `CC(=O)NCC(=O)NC1CCCc2c1cnn2-c1ccccc1F` (centres undefined), “inactive”.
As for `CCC(=O)N1CCc2cc(S(=O)(=O)NCCC(=O)Nc3cccc(C)c3C)ccc21`, the Potency result is “inactive”.
On to `Cc1ccc(NC(=O)Cc2ccc(NC(=O)N3CCCCc4ccccc43)cc2)cc1`, for which the Potency is 23.1 µM (active).
For the compound `Cc1nnc(NC(=O)CSc2nccn2-c2cccc(C)c2C)s1`, the Potency was 3.26 µM (active).
Consider `CC1CCCC(NC(=O)c2cc(S(=O)(=O)N3CCCCC3)ccc2Cl)C1C` (centres undefined), for which the Potency is 25.9 µM (active).
As for `CC1(C)S[C@@H]2[C@H](NC(=O)COc3ccccc3)C(=O)N2C1C(=O)OCc1ccccc1` (some centres undefined), the Potency entry is “inactive”.
In the case of `CCCCOc1ccc(N(CC(=O)NC(C)C)C(=O)CCC(=O)Nc2ccccn2)cc1`, the Potency result was “inactive”.
In the case of `COCC(C)NC(=O)c1ccc(Cl)c(Cl)c1` (centres undefined), the Potency entry was “inactive”.
Regarding `C=CCOc1c2ccc(C(=O)N(CC)c3ccc(OC)cc3)cc2nn1C`, the Potency entry was “inactive”.
Turning to `CCOC(=O)N1C(=O)C[C@](Sc2ccc(C)cc2)(C(=O)OC)[C@H]1c1ccccc1`, the Potency entry was “inactive”.
The result for `COc1ccc(/C=C2\SC(=S)N(CC(=O)NNC(=O)c3ccncc3)C2=O)cc1` reads “inactive”; that for `NC(=NC(=O)c1ccccc1)N1CCOCC1`, “inactive”; that for `CC(=O)c1cccc(NC(=O)CN2C(=O)c3cccnc3Oc3ccc(Cl)cc32)c1`, 13 µM (active).
With `COc1cc(Cl)c(S(=O)(=O)N2CCN(Cc3ccc4c(c3)OCO4)CC2)cc1Cl`, the Potency result is “inactive”.
For `O=C(Nc1ccc(S(=O)(=O)Nc2ncccn2)cc1)c1cncc(Br)c1`, the Potency result was “inactive”.
`CC(C)Oc1ccc(CN2CCC2(C)C(=O)NCc2ccc(C(F)(F)F)cc2)cc1` (centres undefined): the Potency is 14.6 µM (active).
Turning to `CC1(C(=O)NCc2ccco2)Cc2c(-c3ccc4c(c3)OCO4)ccnc2O1` (centres undefined), the Potency is 0.58 µM (active).
For `CCC(=O)Nc1ccc2c(c1)nc(CCN1CCN(c3ccccn3)CC1)n2C` the value was “inactive”; for `O=C(Nc1ccc2c(c1)OCCO2)C1CCCN(c2ncccn2)C1` (centres undefined), “inactive”.
For `O=C(COc1ccccc1)N1CCc2ccccc2C1`, the Potency entry was “inactive”.
In the case of `Cn1nc(-c2ccccc2)c(CO)c1Sc1ccccc1`, the Potency result is “inactive”.
On to `Cc1ccccc1CS(=O)(=O)CC1(O)CCN(C(=O)c2cccc(C(F)(F)F)c2)CC1`, for which the Potency result was “inactive”.
As to `O=C1CCC(=O)N1c1ccc(NCCc2ccccc2F)c([N+](=O)[O-])c1`, the Potency entry was “inactive”.
With `CCCNC(=O)C1(C)CCN(C(=O)c2ccc(F)cc2Cl)C1` (centres undefined), the Potency result is “inactive”.
On to `Cc1ccc(C)c(C(=O)N2CCC(n3nccc3NC(=O)C3CC3)CC2)c1`, for which the Potency result is “inactive”.
With `O=S(=O)(Nc1cccc(-c2ccc(N3CCOCC3)nn2)c1)c1ccc(Cl)c(Cl)c1`, the Potency entry was “inactive”.
On to `CCNC(=O)N1c2ccccc2Sc2ccccc21`, for which the Potency entry was “inactive”.
As for `Cc1ccc(NC(=O)COC(=O)CN2CCCCCC2=O)c(C)c1`, the Potency entry is “inactive”.
For `COc1ccc(C(=O)NNS(=O)(=O)c2ccc(C)cc2)cc1` the value was “inactive”; for `CCOc1c(CNCc2ccc(C(=O)O)cc2)cccc1OC`, “inactive”; for `CN1CCc2ccccc2C1Cc1ccccc1NC(=O)c1sc2ccccc2c1Cl` (centres undefined), 6.51 µM (active).
Consider `COc1cccc(S(=O)(=O)NCc2ccc(C(=O)NCc3ccccn3)cc2)c1`, for which the Potency was 0.92 µM (active).
`COc1ccc(S(=O)(=O)N2CCOCC2)cc1NC(=O)CC1CC2CCC1C2` (centres undefined): the Potency result is “inactive”.
Take `CCC(C)(C)n1nnnc1C(c1cccs1)N1CCN(c2nc3ccccc3s2)CC1` (centres undefined): the Potency was 15.8 µM (active).
With `COc1ccc(C(=O)COC(=O)CCCC(=O)Nc2cc(C(F)(F)F)ccc2Cl)cc1`, the Potency entry is “inactive”.
As for `O=C(NCc1ccccc1Cl)c1csc2c1CCCCC2`, the Potency result is “inactive”.
Turning to `Cc1ccnc(-n2sc3ccccc3c2=O)n1`, the Potency is 5.17 µM (active).
For `COc1ccc(NC(=O)CN(C)C(=O)/C=C/c2cn(Cc3ccccc3)nc2-c2cccnc2)cc1`, the Potency entry was “inactive”.
The result for `CCN(CC)CCC(c1ccc2c(c1)OCO2)c1c(OC)cc(OC)c2c(-c3ccccc3)cc(=O)oc12` (centres undefined) reads 20.6 µM (active).
On to `COc1ccc(NC(=O)CCCN2C(=O)C(c3ccccc3)Oc3cccnc32)cc1` (centres undefined), for which the Potency entry was “inactive”.
For the compound `C[C@@H]1CN([C@@H](C)CO)S(=O)(=O)c2ccc(C#Cc3cccc(F)c3)cc2O[C@H]1CN(C)S(=O)(=O)c1cn(C)cn1`, the Potency was 23.1 µM (active).
With `COc1ccc(N2CCN(c3cc(C)nc4nncn34)CC2)cc1`, the Potency was 16.4 µM (active).
As to `O=C(CCC(=O)c1cccs1)Nc1nc2ccccc2s1`, the Potency entry was “inactive”.
For `CC(=O)Nc1ccc(NC(=O)CSCc2cnn(-c3ccccc3)c2-n2cccc2)cc1`, the Potency result was “inactive”.
On to `Cc1ccc(CNC(=O)Cn2cnc3c(NCc4ccccc4)ncnc32)o1`, for which the Potency was 8.2 µM (active).
In the case of `CC(C)c1ccc(C(=O)OC2CCOC2=O)cc1` (centres undefined), the Potency result was “inactive”.
For `O=C(N/N=C/c1cccc(OC(=O)c2ccc([N+](=O)[O-])cc2)c1)c1cccnc1` the value was “inactive”; for `CCCc1nnc(NC(=O)CCC(=O)N2CCN(S(=O)(=O)c3ccc(OC)cc3)CC2)s1`, “inactive”; for `COc1cc(OC)cc(-c2nc3nc(C)c(CCC(=O)Nc4ccccc4)c(C)n3n2)c1`, 29.1 µM (active).
For `O=C(CC1N=C2c3ccccc3N=C(SCc3cccc(Cl)c3)N2C1=O)NCc1ccc2c(c1)OCO2` (centres undefined) the value was 20.6 µM (active); for `COc1ccc(-c2cc(C(F)(F)F)nc(S(C)(=O)=O)n2)cc1OC`, 5.17 µM (active).
For `CN=C(NC#N)NCCSCc1nc[nH]c1C`, the Potency entry was “inactive”.
Consider `Cc1ccc(NC(=O)COC(=O)C2C3CC4OC(=O)C2C4C3)cc1Cl` (centres undefined), for which the Potency result was “inactive”.
Turning to `COc1ccccc1NC(=O)C1=C(C)NC(=O)NC1c1ccc(C)s1` (centres undefined), the Potency entry was “inactive”.
In the case of `C[C@@H](NC(=O)[C@@H]1Cc2ccccc2CN1)C(=O)NC1CCCC1`, the Potency result was “inactive”.
With `COc1cc(CCC(=O)Nc2ccncc2Cl)cc(OC)c1OC`, the Potency entry was “inactive”.
`CCn1c(O)c(N=NC(=O)c2cccc(S(=O)(=O)N3CCCCC3)c2)c2ccccc21`: the Potency was 23.1 µM (active).
For `CSC1=NC2(C)CCCCC2C12C=CC(=O)C=C2` (centres undefined) the value was “inactive”.
The result for `COc1c(Cl)cc(C(=O)Nc2ccc(Cl)cn2)cc1Cl` reads “inactive”.
The result for `CCn1c(COc2cccc(OC)c2)nnc1SCC(=O)N1CCOCC1` reads “inactive”; that for `COc1cccc(-c2nn(-c3ccccc3)cc2/C=C(\C#N)C(=O)NCCCn2ccnc2)c1`, 20.6 µM (active).
For `FC(F)(F)c1cccc(-c2cn[nH]c2C2CCCN(Cc3cccn3-c3ccccn3)C2)c1` (centres undefined), the Potency entry was “inactive”.
With `Cc1ccnc(NC(=O)CCNS(=O)(=O)c2ccc(C)c(C)c2)c1`, the Potency result was “inactive”.
Regarding `Cc1cccc(NC(=O)Cn2c(=O)n(CCC(C)C)c(=O)c3cccnc32)c1`, the Potency entry was “inactive”.
In the case of `CCC(C(=O)NC(C)(C)C)n1c(-c2ccccc2)nc2ccccc21` (centres undefined), the Potency was 18.4 µM (active).
The result for `CSc1ncc(Cl)c(C(=O)Nc2cc(C)ccc2C)n1` reads “inactive”; that for `CN(CC#CCC(c1ccccc1)c1ccccc1)C(C)(C)C`, 17.8 µM (active); that for `N#CCC(=O)NC(=O)NCC1CC1`, “inactive”.
As for `CC(=O)Oc1ccc(N(C(C)=O)S(=O)(=O)c2ccc3ccccc3c2)cc1Br`, the Potency entry was “inactive”.
With `Cc1ccc2c(c1)c1c(c(=O)n(-c3ccccc3)c(=O)n1CC(=O)c1ccc(Cl)cc1)n2C`, the Potency entry is “inactive”.
For `CC1CCN(c2ccc([N+](=O)[O-])c(SCCO)c2)CC1` the value was 23.1 µM (active).
The result for `C[C@H](CO)N1C[C@H](C)[C@H](CN(C)CC2CC2)Oc2ccc(NC(=O)CCN3CCOCC3)cc2C1=O` reads “inactive”; that for `CCn1c(=S)[nH]c2cc(S(=O)(=O)N3CCOCC3)ccc21`, “inactive”; that for `O=C(NCc1ccccc1Cl)C1CCCO1` (centres undefined), “inactive”.
As for `O=C(NCc1ccccn1)c1c(O)c2c([nH]c1=O)CCCC2`, the Potency entry is “inactive”.
For `COc1ccc(C2C(C(C)=O)=C(O)C(=O)N2Cc2cccnc2)cc1` (centres undefined), the Potency entry was “inactive”.
`COc1ccc(NC(=O)/C(N=Nc2cccc(S(=O)(=O)Nc3ccc(SC(F)F)cc3)c2)=C(\C)O)cc1`: the Potency result is “inactive”.
`COc1cccc(-n2c(=S)[nH]c3c(oc4ccccc43)c2=O)c1`: the Potency entry is “inactive”.
As for `O=C(O)c1cccc(S(=O)(=O)N2CC=C(c3ccccc3)CC2)c1`, the Potency result is “inactive”.
For the compound `Cn1nc(C(C)(C)C)c(NC(=O)c2sccc2Cl)c1C(C)(C)C`, the Potency entry is “inactive”.
As for `Cc1cc(Nc2ccc(Br)cc2F)n2ncnc2n1`, the Potency entry is “inactive”.
For the compound `Cc1ccc(S(=O)(=O)NC2CCCCCC2)cc1C(N)=O`, the Potency result was “inactive”.
`CC(=O)NN1C(=O)c2ccccc2NC1c1ccccc1` (centres undefined): the Potency entry is “inactive”.
`COc1ccc(CNc2nccs2)cc1`: the Potency result was “inactive”.
Turning to `O=C(NCCN1CCOCC1)Nc1cccc(Cl)c1`, the Potency result was “inactive”.
For `COCCn1c(=O)c(-c2cc(F)cc(F)c2)nc2cnc(N3CCNCC3)nc21`, the Potency was 23.1 µM (active).
The result for `O=C(Nn1c(-c2ccccc2)nc2ccccc2c1=O)c1ccc([N+](=O)[O-])cc1` reads “inactive”; that for `COc1ccc2c(Cl)c(-c3nnco3)sc2c1`, “inactive”; that for `CCc1cccc(CC)c1NC(=S)Nc1ccc2cn[nH]c2c1`, “inactive”.
Take `Cc1ccc(NC(=O)CSc2nnc3[nH]c(=O)cc(C)n23)cc1Cl`: the Potency result was “inactive”.
The result for `NC(=O)C1=C[C@H](c2csc3ccccc23)C[C@H](OCc2ccc(CO)cc2)O1` reads 20.6 µM (active); that for `N=C(N)SCc1cccc2ccccc12`, 20.6 µM (active); that for `COc1c(C(C)C)oc2cc3oc(=O)ccc3cc12`, “inactive”.
Regarding `CCCCn1c(N)c(N(CCC(C)C)C(=O)COC(=O)c2cccnc2OCC)c(=O)[nH]c1=O`, the Potency entry was “inactive”.
`O=C(OCc1cc(Cl)ccc1OC(F)F)c1cccnc1`: the Potency entry was “inactive”.
For `COc1ccc(NC(=S)Nc2ccc(S(N)(=O)=O)cc2)c(C)c1` the value was “inactive”; for `CN1CN(C)c2ccc([N+](=O)[O-])c3cccc1c23`, “inactive”.
On to `O=C(NCc1ccncc1)c1cccc(NS(=O)(=O)c2ccc(F)c(F)c2)c1`, for which the Potency result is “inactive”.
